The full ranking holds about 9,900 sequences; the median of “r (bound/input frequency ratio)” is about 0.7, and the highest 2% start at about 6.5. Many of the other results were omitted from the sample, so the highest values are more common in it than they were.

To fix the notation:
B1: ENSMUSG00000034801.154|Sos2|134:138;197:201;231:235 (ssRNA)
RNA: GGGAGUUCUACAGUCCGACGAUCGCUUCGAUAUCCGCAUGCUAUUGUUUGGUUUUUACAUCUAGGAGACUUAGGAAUAAUACCCACUGUUCUUAAACUCUUUGAGACCAUGUCUUAAAUGUCAGUAUUUGCUGCUGAAGACAAAAACGGAAAAUAGAAUGAAAUAAUAGAAUGCACACACAUUAUUAUUUUGUUAAAAUUAUAAACAGUUCUACAUAACCUGAUUAUAGAAGAAGGGCAACACAUCAUUAAGAUGUGCCUUUUGUUUUGCAGUCAUACGUGUUUAGCUAAUCAUUGUUUAGCUCUCUUGCGGUCGCACUAGUGUGGAAUUCUCGGGUGUCAAGG
B2: ENSMUSG00000028439.239|Fam219a|33:39;67:71;117:126;145:149 (ssRNA)
RNA: GGGAGUUCUACAGUCCGACGAUCGCUUCGAUAUCCGCAUGCUAUCACAGGAGUUUCUGCAAAAGACUAUGACAUCACACACACUGUGGUCUCACGAGGUACCUGGAGGUCAUACUGCACGGACAUGGGAAGUACGUGAAGAUUUAUUUCGGGAAAAGUGCACACACACAAGCUGUACUGGGUGUCAUCAUACCUGUUGCUUCUGCUGCUGGUCUGGUCUGAGGGAGGAAAGCUGAGGCUGUAGCUCAGUGAGAUGGUGGCUCUCCCAUGGCUGAAGACAAGUGCAAGCAGAGAGAGCCUCAGGCUCUUGCGGUCGCACUAGUGUGGAAUUCUCGGGUGUCAAGG
B3: ENSMUSG00000031028.61|Tub|157:169;187:191 (ssRNA)
RNA: GGGAGUUCUACAGUCCGACGAUCGCUUCGAUAUCCGCAUGCUAUCAGUCCCCUGCUGCAGUGGUGUUAUCACACCGGAAAGCCUCUUCACCUGGAGGUACAGAGGGAGAGGAAGCACAAGCCUGGCUGCUGUGGCUCAGCCAUCCACUCAGCCUACGAGUCAGAGACAGUGGGUGUCCCGGGAAGCAGGGGUACAGUGACACACACACAUACUACAGGGCACUCAAGCUCAUACUAGAAAAAGCUCUGGUGGUCAGCAGAAAGCACUCCCACUUCAAAAGGGCCCAUUAGGCCCAAAGGGGGUCUCUUGCGGUCGCACUAGUGUGGAAUUCUCGGGUGUCAAGG
B4: ENSMUSG00000032194.9|Kank2 (ssRNA)
RNA: GGGAGUUCUACAGUCCGACGAUCGCUUCGAUAUCCGCAUGCUAGAGUGAAUACAGGGAGGAGCCAGUGAGUCCCCCAGGACCCACCAGCCACAAGCCACGCAUCAAACCGUCCCUCCUCCAUCCCUCUGUCCCAUUCUGCCUCGGCAUUCCUCAGCCCCUGAACUUCCCUGAGGGAGCCCUGACAUCUACCAGGCUCAAGCUCCUGGAAGCCUUUCCCAGCACCCUGGGUUCAAAGCCAGAAAGCCAAGCUACAUUCUCCUCCCAGUUGGCACCAGUUGACAACGCCUUGGGUGUGGGUUUCUCUCUUGCGGUCGCACUAGUGUGGAAUUCUCGGGUGUCAAGG
B5: ENSMUSG00000061578.1396|Ksr2 (ssRNA)
RNA: GGGAGUUCUACAGUCCGACGAUCGCUUCGAUAUCCGCAUGCUAAAGUAUAUAUACCUAUAAAUGCUAUAUAUAUUAUAUAUGUGUAUAUACAUAAAGACUACUUCUUGUACAGCCCUCCACGGACCUCAGGCCCACUGUUUUCUCCAUGUCUGUCUGUACUGACUGUUGCAGAAUGAGCUGAUGUAUGAUCUUGAUUCUCCAUUUUCCUUCUGGACCACAUGUCUCUUCCUUUUCCUUUUUAGAUCUGUCUUGCUCUCUGUCUCUCUCACUCAUUGCCAACAUGUUGCUGGGAAAGAAUAUUUCUCUUGCGGUCGCACUAGUGUGGAAUUCUCGGGUGUCAAGG
B6: ENSMUSG00000043670.80|Diras1|67:72 (ssRNA)
RNA: GGGAGUUCUACAGUCCGACGAUCGCUUCGAUAUCCGCAUGCUACUGGCUAAGGAACUGCUCAUCCCAGUCAGGCCCAGAGAGGUUACCUUGCCUCUCCAUCUCUGUCCCACACACCCCAGCCAUGCCCACUGUCCCUGUCCCUCACAUUCUAUCACUGUGACCUCUGGGGAGUGCCCAUUGACCUCAUCUUCCUUCACUAAUAUCUUAUUUCUUUCACCUGAUCCUGUCCUUUCCCCGUGACCUCUGACCUGUGGCCUUCCCUGGGUCCAGAACACCCCUGUCCUCUCCUGUCUGCACACCAGCUCUUGCGGUCGCACUAGUGUGGAAUUCUCGGGUGUCAAGG
B7: ENSMUSG00000090935.729|Synj2bp (ssRNA)
RNA: GGGAGUUCUACAGUCCGACGAUCGCUUCGAUAUCCGCAUGCUAAUCAACCUCCAGUAACAUAUGUGGUUAGUAAGUGCUUCAGCUUGUGUAGCCAUUAAUAACCAAGUCAUAGGAUUGUGAAUCUAAAAUACUCCUGGGUAAAAUUUGUAUUAGAAUGGAAAAAAAAAUGAGGGUCAGAAAGGUGAGCUAACUUCAAGUUAGAUACUCCCCUCUAUUUUGGUCUCAAAUUUGUUUUAGUGUGUCCACAACAUGAAAACAUACAAAAACUAUAUUUUAAAAAUCAGUUUACUUUCAUCUUUUCUCUCUUGCGGUCGCACUAGUGUGGAAUUCUCGGGUGUCAAGG
B8: ENSMUSG00000022095.164|Fam160b2|44:48 (ssRNA)
RNA: GGGAGUUCUACAGUCCGACGAUCGCUUCGAUAUCCGCAUGCUAGGCUAGGCCGAGACACAAGCAGAUAGCUCUGGCAUUGUUCUUCCAUACUCCUCCAUGGCUGGGGCUGCUACCUCACCCGGCCUGAAUCUGUCUCAACCUGCAAGAGCACUCGGGCGGCGCCAGGCAUUACCUCACAACAGGCCUGCAGUUGUUGGCUUCCCUCCUGGGCAAGGAGGAGCAGGCCAGAGCCCCUUUUGCUUCCUUUUCCUGCCCAUGCCACCUCUCGAAGCCGGGCACAGGUUGCCAGGAGGUGACAUGAACUCUUGCGGUCGCACUAGUGUGGAAUUCUCGGGUGUCAAGG
B9: ENSMUSG00000004113.278|Cacna1b|87:91;151:155;229:260 (ssRNA)
RNA: GGGAGUUCUACAGUCCGACGAUCGCUUCGAUAUCCGCAUGCUAAAGUCAGGCCCCUGGCUUAGCACUAGAAAAAAUAAAACCUCAUGGCUGCUUUGCAAAGGGAAAACCCAUGCUCAGGAAGGUGUUCACACACCACAGAUAGCUGGGAGGCCACGAGAGAAAGGUUGCACACAGACAGGCAGGCACUCCUUGCACACGUCUCUCUGUUUUGAAACUUCUGAUGACUUCUUGGUGGCUUGUUGUCUUCUACCCCAUGUUUCUCACAGGAUCACACACACACACACACACACACACACACACACCUCUUGCGGUCGCACUAGUGUGGAAUUCUCGGGUGUCAAGG

In the experiment the target is TDP-43 (Homo sapiens, UniProt Q13148 1-414). Put plainly: RNA Bind-n-Seq with designed 260-mer pool; 25 mM Tris-HCl, 150 mM KCl, 3 mM MgCl2, BSA (printed 500 mg/mL), 20 units/mL SUPERase IN; pH not stated; 500 nM RNA pool, 1 h, 4 C; TDP-43 5, 50, 500 nM; high values mean tight binding. Particulars: protein: recombinant; tags: SBP (GST cleaved off with PreScission; pGEX-GST-SBP). In outline: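 Duplicate measurements used two independent batches of recombinant SBP-tagged TDP-43, which was captured on streptavidin beads at 5, 50 or 500 nM. The beads were incubated with 500 nM of an in vitro-transcribed 260-nt 3′ UTR oligo pool for 1 h at 4 °C in 25 mM Tris-HCl, 150 mM KCl, 3 mM MgCl2, BSA and SUPERase IN. After washing, biotin elution, reverse transcription, PCR amplification and sequencing, binding was expressed as R: each oligo's normalized read abundance in the bound sample over its abundance in input.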
TDP-43, sequence (Q13148 whole entry): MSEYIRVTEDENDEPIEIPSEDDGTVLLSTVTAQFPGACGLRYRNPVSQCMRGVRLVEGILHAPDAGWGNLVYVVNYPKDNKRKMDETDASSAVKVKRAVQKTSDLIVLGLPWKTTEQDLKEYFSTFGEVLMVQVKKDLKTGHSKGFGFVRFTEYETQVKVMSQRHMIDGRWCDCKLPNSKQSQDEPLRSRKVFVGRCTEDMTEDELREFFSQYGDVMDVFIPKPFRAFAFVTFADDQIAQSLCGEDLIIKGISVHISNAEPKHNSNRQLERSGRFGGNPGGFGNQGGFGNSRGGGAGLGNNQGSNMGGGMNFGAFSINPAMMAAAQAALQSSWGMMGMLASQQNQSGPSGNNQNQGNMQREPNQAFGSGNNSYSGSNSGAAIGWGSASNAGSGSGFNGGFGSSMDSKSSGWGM
For the molecule B1, the binding signal was 0.018 R (bound/input frequency ratio).

With B2, the binding signal is 1.35 R (bound/input frequency ratio).

As to B3, the binding signal is 0.59 R (bound/input frequency ratio).

Consider B4, for which the binding signal is 1.04 R (bound/input frequency ratio).

Regarding B5, the binding signal is 0.176 R (bound/input frequency ratio).

As for B6, the binding signal was 2.36 R (bound/input frequency ratio).

For B7, the binding signal is 0.0597 R (bound/input frequency ratio).

Take B8: the binding signal is 0.529 R (bound/input frequency ratio).

Consider B9, for which the binding signal was 1.82 R (bound/input frequency ratio).

Values taken from PMC12864922, “TDP-43 directly inhibits mRNA accumulation in neurites through modulation of mRNA stability”.
